Bioassay records (PubChem BioAssay)
Rows were chosen to be rich in hits. Some 3.6% of all compounds tested hit in one or more screens of this group.
GALK inhibitor: GALK (human) enzyme inhibition; AID 1347072; P51570; 44,000 tested, under 10 active; recombinant GALK, Kinase-Glo ATP luminescence, 1 h; Potency, µM (series often up to 57.5 µM), for inactives: top-dose activity, negative = inhibition, most hits filed as inhibitors;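 further: plate controls were full GALK reaction for no effect and reaction lacking GALK for full effect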
Target sequence (P51570 whole entry, looked up): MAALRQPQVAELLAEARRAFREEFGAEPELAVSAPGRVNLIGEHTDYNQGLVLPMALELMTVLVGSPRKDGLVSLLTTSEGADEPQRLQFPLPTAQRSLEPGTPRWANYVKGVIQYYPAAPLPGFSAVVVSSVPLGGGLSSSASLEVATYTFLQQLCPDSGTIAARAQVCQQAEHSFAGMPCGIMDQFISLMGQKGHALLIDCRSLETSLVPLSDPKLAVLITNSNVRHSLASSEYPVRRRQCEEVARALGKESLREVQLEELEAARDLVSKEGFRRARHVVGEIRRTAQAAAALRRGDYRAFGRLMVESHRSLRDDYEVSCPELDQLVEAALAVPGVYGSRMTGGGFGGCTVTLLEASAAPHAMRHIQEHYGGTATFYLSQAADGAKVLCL
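Human GALK (5 nM) was incubated with 35 uM ATP and 100 uM galactose in 20 mM HEPES pH 8.0 with MgCl2, NaCl, DTT and BSA for 1 h at room temperature. Remaining ATP was measured by Kinase-Glo Plus luminescence.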
TSG101-PTAP inh: inhibitors of HIV-1 PTAP binding to human TSG101, validation. Q99816. Potency, µM (top dose mostly 115 µM), actives largely listed as inhibitors. Fluorescence polarization, FITC-PTAP peptide/Tsg101, 20 min. 44,000 tested, under 10 active; further: potency means the concentration at half of the fitted maximal effect; 0% is about no effect
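qHTS FP binding, 20 min r.t.: 10 uM Tsg101 domain + 50 nM FITC-PTAP peptide, pH 7.5 HEPES buffer with TCEP and EDTA.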
GALC G270D act: raises human GALC G270D mutant activity in cells. Potency, µM (titrated, usually from 57.5 µM), most hits filed as activators. actives 0.1% (n = 45,000). P54803. 145M-Twi-hGALC-G270D cells (Twitcher mouse brain line with human GALC G270D), HMU-beta-Gal fluorescence, 48 h; further: potency means the concentration at half of the fitted maximal effect; 0% is about no effect; nearly all actives have a fitted effect of over 65% in size
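Mutant human GALC (G270D), stably expressed in a Twitcher mouse brain cell line lacking endogenous GALC, is measured in live-treated cells via 6-hexadecanoylamino-4-methylumbelliferyl-β-galactoside hydrolysis (0.1 mM final, pH 5.2) with fluorescent detection.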
DRV1 agonist: activates human resolvin D1 receptor GPR32; O75388; CHO-K1 GPR32 beta-arrestin PathHunter luminescence, 90 min; zero percent set by DMSO-only wells; activation, % at 76.9 µM; actives 2.5% (n = 48,000);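 active means activation of at least 60% and not above a set upper limit, about 1 call in 100 departs from these limits; inconclusive means activation of 40% to 60%, or above that upper limit; inactive means activation under 40%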; further: 0% is about no effect
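PathHunter enzyme-fragment complementation, CHO-K1 GPR32 stable line; 2,500 cells/well, overnight attach; cpd 90 min 37 °C 5% CO2; detection reagent 1 h RT; chemiluminescence. DMSO = EC0.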
NTMT1 inh: NTMT1 methyltransferase inhibition; NTMT1 MTase-Glo SAH luminescence, purified enzyme; Potency, µM (highest dose often 114 µM), for the others: at the highest dose activity change, negative = inhibition, hits mostly inhibitors; actives 2.5% (n = 59,000);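 further: potency means the concentration at half of the fitted maximal effect; plate controls were DMSO vehicle for no effect and no enzyme for full effect; nearly all actives have a fitted effect of over 65% in size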
Target sequence (Q9BV86 whole entry, looked up): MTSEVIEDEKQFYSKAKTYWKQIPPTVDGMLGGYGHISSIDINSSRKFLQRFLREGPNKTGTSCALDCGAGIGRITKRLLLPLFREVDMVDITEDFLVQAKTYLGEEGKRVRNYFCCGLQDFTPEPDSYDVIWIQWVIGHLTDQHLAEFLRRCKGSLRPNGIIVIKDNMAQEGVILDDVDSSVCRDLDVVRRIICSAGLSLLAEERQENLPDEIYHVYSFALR
B2AR arrestin ag: beta-arrestin recruitment by human beta2-adrenergic receptor ligands; P07550; HTLA Tango cells, beta-arrestin recruitment, luciferase luminescence, 18 h; Potency, µM (series often up to 46.1 µM), hits mostly activators; 44,000 tested, under 10 active; AID 1347077;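 further: potency means the concentration at half of the fitted maximal effect; 0% = DMSO and full agonism = EC100 isoproterenol or metaproterenol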
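Tango cells expressing recombinant beta2-AR and beta-arrestin were treated with compounds (up to 46 microM titration) in DMEM with 1% FBS for 18 hr at 37 degrees C. Beta-arrestin recruitment drove tTA-dependent luciferase, read by luminescence; curves were fitted and classed.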
* marks the source's active call; other numbers are inactive results; i = inactive; ? = inconclusive; / = no result given; ! = not active in a repeat; [ ] = remark or other dose. Unless noted, the call rests on the fitted dose curve; in most records, active means well fitted curve in the direction sought with a large enough effect; inconclusive means small, poorly fitted or top-dose-only effect, or another doubt; inactive means no such curve, though single readings can be large; an effect the other way counts as inactive or inconclusive.

SMILES | GALK inhibitor | TSG101-PTAP inh | GALC G270D act | DRV1 agonist | NTMT1 inh | B2AR arrestin ag
COC1=CC(=O)C=C(C)C12Oc1c(Cl)c(OC)cc(OC)c1C2=O (stereo not drawn) | / | / | / | / | -3%[29.8 µM] | /
COc1ccc(-c2n[nH]c3c2C(c2ccc(Cl)cc2Cl)NC3=O)cc1 (stereo not drawn) | -2% | i | i | 87* | -7% | i
COc1cc(CN2CCc3nc(Nc4ccc5c(c4)OCCO5)ncc3C2)cc(OC)c1OC | 2% | i | i | 97* | 7% | i
CCc1ccc(CNC(=O)c2ccc(-c3nc(CS(=O)(=O)c4ccccc4)c(C)o3)cc2)cc1 | -3% | i | / | 84* | / | i
COc1ccc(OC)c(S(=O)(=O)N2CCC(n3c(C)nc4cccnc43)CC2)c1 | 1% | i | / | 65* | / | i
Cc1c(Cl)ccc2sc(N3CCN(C(=O)C4CC4)CC3)nc12 | -1% | i | i | 76* | ? | i
COCCCNc1nc(NCc2ccc(C)cc2)c2cnn(C)c2n1 | 1% | i | i | 69* | 3% | i
COc1cccc(NC(CNS(=O)(=O)c2ccc(Cl)cc2)c2ccccc2)c1 (stereo not drawn) | 3% | i | i | 77* | 3% | i
Cc1cc(NC(=O)N(C)CCc2c(C)nn(C)c2C)ccc1Br | -2% | i | i | 65* | 14% | i
CCCN1CCCc2cc(CN(CCCN3CCOCC3)C(=O)Nc3ccc(OCC)cc3)ccc21 | 1% | i | ? | 17 | -6% | i
COc1ccc(-c2ccc(NC(=O)c3cccs3)cn2)cc1 | / | / | / | / | 2% | /
c1nc2nc(Nc3ccc(N4CCOCC4)cc3)nc(NC3CCCCC3)c2[nH]1 | / | / | / | / | 40µM*! | /
Cc1ccc(NS(=O)(=O)c2ccc3[nH]c4c(c3c2)CCCCCC4)cc1Cl | 0% | i | i | 19 | -3% | i
CC(C)(C)c1ccc(-n2cnc3cc(C(=O)N4CCCCC4)ccc32)cc1 | / | / | / | / | 21% | /
CC(=O)c1cccc(NS(=O)(=O)c2ccc3[nH]c4c(c3c2)CCCCCC4)c1 | -6% | i | i | 100* | -6% | i
CN(C)CCN(Cc1ccc(-c2ccc(CNCCc3ccccc3)cc2)cc1)C(=O)CCC1CCCC1 | / | / | / | / | 0%[57.5 µM] | /
CN1CCN(Cc2ccc(-c3cnc4[nH]cc(-c5ccc6[nH]ccc6c5)c4c3)cc2)CC1 | / | / | / | / | 20µM* | /
Cc1ccc(CN(C(=O)COc2ccc(C(C)C)cc2)C2CCS(=O)(=O)C2)o1 (stereo not drawn) | 1% | i | i | 61* | -23% | i
Cc1cccc(NC(=O)c2c(NC(=O)c3ccccc3)sc3c2CCC3)c1 | -19% | i | i | 9 | 2% | i
COc1ccc(CNC(=O)CC(C)CC2=NS(=O)(=O)c3ccccc3N2)cc1 (stereo not drawn) | 1% | i | i | 5 | 11% | i
CCCCCCCCCCCCCCCCCC(=O)O | / | / | i | -3 | 11%[57.5 µM] | /
COc1ccccc1NC(=O)CSc1nnc(NC(=O)Nc2ccc(C)cc2)s1 | -6% | i | i | 78* | 5% | i
CC(=O)c1cccc(NC(=O)CN2C(=O)c3ccccc3Sc3ncccc32)c1 | 3% | i | i | 72* | -2% | i
O=C(O)[C@H]1CCCC[C@H]1C(=O)N1CCc2ccccc2[C@H]1CN1C(=O)c2ccccc2C1=O | / | / | / | / | 8%[57.5 µM] | /
Brc1ccccc1-c1nc(NCc2ccc(-c3cccnc3)cc2)c2ccccc2n1 | / | / | / | / | 16% | /
SMILES | GALK inhibitor | TSG101-PTAP inh | GALC G270D act | DRV1 agonist | NTMT1 inh | B2AR arrestin ag
Cc1ccccc1CNC(=O)c1ccc2[nH]c(C)c(C)c2c1 | -3% | i | i | -10 | 79µM* | i
NC(=O)C1=CC2C3C=CC2C(OC3=O)O1 (stereo not drawn) | / | / | / | / | 2% | /
CCC(=O)N1CCc2cc(S(=O)(=O)CCC(=O)Nc3ccc(OC(F)(F)F)cc3)ccc21 | 8% | i | i | 65* | 8% | i
COc1ccccc1S(=O)(=O)Cc1ccc(C(=O)NCc2ccc(Cl)cc2)o1 | 1% | i | i | 98* | -3% | i
NS(=O)(=O)c1ccc(S(=O)(=O)Nc2cccc3c(Cl)c[nH]c23)cc1 | / | / | / | / | 1% | /
O=C(CC1C(=O)OCCN1Cc1ccccc1)Nc1cccc(C(F)(F)F)c1 (stereo not drawn) | -1% | i | i | 112* | 2% | i
COc1ccc(NC(=O)c2ccc(-c3nc4ccccc4[nH]3)cc2)cc1OC | / | / | / | / | 8% | /
CCCCCCCC(=O)[O-].CCCCCCCC(=O)[O-].[Zn+2] | / | / | i | 35 | 20µM* | /
CC(C)OC(=O)c1cc(C(=O)OC(C)C)cc([N+](=O)[O-])c1 | / | / | i | 8 | ? | /
CCOc1ccc(CCNC(=O)c2ccc(-c3nc(CSc4ccc(C)cc4)c(C)o3)cc2)cc1 | -2% | i | i | -8 | 10% | i
Cc1ccc(NS(=O)(=O)c2ccc3c(c2)C2C=CCC2C(c2ccc(C(=O)O)cc2)N3)cc1C (stereo not drawn) | / | / | / | / | 25µM* | /
COc1cccc(CN2CCc3nc(Nc4ccc5c(c4)OCCO5)ncc3C2)c1OC | -1% | i | i | 86* | 5% | i
Cc1ccc(C(Nc2ccccn2)c2ccc3cccnc3c2O)cc1 (stereo not drawn) | 0% | i | i | ? | 10% | i
COCCCNC(=O)c1ccc(Cn2c(=O)c3ccccc3n(CC(=O)Nc3ccc(C)cc3C)c2=O)cc1 | 7% | i | i | 7 | ? | i
COc1cc2ncnc(Nc3ccc(O)c(Br)c3)c2cc1OC | / | / | / | / | 40µM* | /
O=c1c2ccccc2nc2sc(NCc3ccc(Sc4ccccc4)cc3)nn12 | / | / | / | / | 9% | /
Cc1ccc(-c2nn3c(-c4ccccc4)nnc3s2)cc1NC(=O)c1ccc(-c2cccc(Cl)c2)o1 | / | / | / | / | -4% | /
Cc1ccc(CNC(=O)c2cc3c(s2)-c2ccc(Cl)cc2SC3)cc1 | -1% | i | i | 106* | 4% | i
Fc1cc(Nc2nc(-c3ccncc3)nc3ccccc23)ccc1N1CCNCC1 | / | / | / | / | 10µM* | /
CC1CCN(C(=O)CC#N)CC1N(C)c1ncnc2[nH]ccc12 (stereo not drawn) | / | / | / | / | 3%[57.5 µM] | /
Cc1ccc(-n2nc(C)c(C(=O)NCCCN3CCN(c4ccc(F)cc4)CC3)c2-n2cccc2)cc1 | -1% | i | i | ? | 6% | i
